A selection: hits, their analogues and other compounds. The true share with any hit is near 12%.
HP1b chromo inh = HP1-beta chromodomain-methylated histone interaction inhibition | P83916 | AlphaScreen HP1-beta / biotin-H3K9me3 peptide binding | Potency, µM (titrated, usually from 114 µM), usual class: inhibitors | actives 0.56% (n = 390,000); also: nearly all actives have a fitted effect of over 70% in size
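Compound inhibition of the preformed complex between 50 nM HP1-beta and 50 nM biotinylated H3K9me3 peptide was read by AlphaScreen. Buffer was PBS pH 7.4 with 0.01% Tween-20. Incubations ran 30 min at room temperature, with 10 ug/mL donor/acceptor beads.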
Sfp inh = blocks B. subtilis Sfp PPTase activity | Potency, µM, usual class: inhibitors | Q9F4F7 | actives 3.5% (n = 310,000) | AID 1490 | Biochemical Sfp PPTase activity, qHTS;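 also: the enzyme is Sfp with the accession as filed and its product quenches rhodamine fluorescence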
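With Hepes-Na pH 7.6 buffer containing 10 mM MgCl2, Sfp (15 nM) modified BHQ-2-YbbR (12.5 uM) using rhodamine-CoA (5 uM). Two reads 30 minutes apart at 525/598 nm yielded each well's rate.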
BAZ2B inh = blocks human BAZ2B | AID 504333 | AlphaScreen BAZ2B-H3K14Ac peptide displacement | actives 4.4% (n = 360,000) | Potency, µM (series often up to 114 µM), hits mostly inhibitors | Q9UIF8; also: nearly all actives have a fitted effect of over 60% in size
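In this displacement format the biotinylated H3(5-23) peptide acetylated at Lys14 serves as ligand at 50 nM, with BAZ2B at 50 nM in PBS pH 7.4 containing 0.01% Tween-20. Donor and acceptor beads are 10 ug/mL final.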
JMJD2A Tudor inh = JMJD2A Tudor domain (human) inhibition | AlphaScreen JMJD2A-Tudor / H3K4me3 peptide binding | Potency, µM (series often up to 114 µM), most hits filed as inhibitors | actives 4.4% (n = 390,000) | AID 504339; also: nearly all actives have a fitted effect of over 50% in size
G9a block = G9a (human) methyltransferase inhibition; actives 8.8% (n = 350,000); AID 504332; Potency, µM (titrated, usually from 102 µM), most hits filed as inhibitors; G9a H3K9 monomethylation, AlphaScreen, 2 h; also: nearly all actives have a fitted effect of over 75% in size
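G9a (20 nM) preincubated 15 min RT with compounds, then 500 nM biotinylated H3K9 peptide and 20 uM SAM added; 2 h RT reaction. Monomethyl-H3K9 product detected by AlphaScreen with anti-H3K9me1 antibody, streptavidin donor and anti-rabbit IgG acceptor beads.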
Each line names hits and unclear results; the compound was inactive in the other large screens; ! = not active in a repeat. Calls follow the shape of the dose curve; as a rule, active = well fitted curve in the direction sought with a large enough effect; inconclusive = small, poorly fitted or top-dose-only effect, or another doubt; inactive = no such curve, though single readings can be large; an effect the other way counts as inactive or inconclusive.

C(=N/n1c2ccccc2c2ccccc21)/c1ccco1	HP1b chromo inh 35.5µM, BAZ2B inh 8.91µM, JMJD2A Tudor inh inconclusive, G9a block inconclusive
Cc1ccc(S(=O)(=O)N(CCC(=O)O)c2ccccc2)cc1	G9a block 56.2µM
CCN(CC)CCNC(=O)c1sc2nc3n(c(=O)c2c1C)CCCCC3	none (no result: Sfp inh)
O=[N+]([O-])c1ccc(O)c(/C=N/Nc2ccc(Cl)nn2)c1	BAZ2B inh 4µM, JMJD2A Tudor inh 7.9µM (no result: G9a block)
COc1cc(/C=C2\NC(=O)NC2=O)cc(Br)c1OC	none
COc1ccc(-c2cn3c(n2)sc2cc(C(=O)NC4CCCCC4)ccc23)cc1	none (no result: Sfp inh)
Cn1c(SCC(N)=O)nnc1-c1ccc(S(=O)(=O)N2CCCC2)cc1	none
CCc1ccc2nc(N(CCN(C)C)C(=O)c3ccc4ccccc4c3)sc2c1	Sfp inh inconclusive, BAZ2B inh inconclusive, JMJD2A Tudor inh inconclusive, G9a block 79µM
CCOc1ccc(/C=N/NC(=O)C(=O)N2CCCCCC2)c2ccccc12	BAZ2B inh 71µM
O=c1cc(Br)c(O)c(Br)cc1Br	HP1b chromo inh inconclusive, JMJD2A Tudor inh 22.4µM (no result: Sfp inh, BAZ2B inh, G9a block)
CCN1CCN(C(c2cccc(OC)c2)c2sc3nc(C)nn3c2O)CC1 (stereo not drawn)	none
Cc1cccc(CN2CCN(C(c3ccccc3)c3ccc(Cl)cc3)CC2)c1 (stereo not drawn)	BAZ2B inh 50.1µM, JMJD2A Tudor inh 79.4µM, G9a block inconclusive
O=C(COc1ccccc1[N+](=O)[O-])N/N=C/c1ccc(O)c([N+](=O)[O-])c1	HP1b chromo inh inconclusive, G9a block 50µM
Nc1nonc1-c1nc2ccccc2n1CC(=O)Nc1cccc(Cl)c1Cl	none (no result: Sfp inh)
O=C(c1ccccc1)c1coc2c1C(=O)c1ccccc1C2=O	HP1b chromo inh inconclusive, Sfp inh inconclusive, BAZ2B inh 31.6µM, G9a block 44.7µM
Cc1ccc(-n2c(Cc3noc4ccccc34)n[nH]c2=S)cc1	BAZ2B inh inconclusive, JMJD2A Tudor inh inconclusive (no result: G9a block)
CC(=O)N1CCN(c2ccc(NC(=O)c3cc4ccccc4o3)cc2)CC1	none
O=Cc1cc(N=Nc2cccc(C(=O)O)c2)ccc1O	BAZ2B inh inconclusive, G9a block inconclusive
CCOC(=O)c1c(N)sc(-c2ccccc2)c1C	HP1b chromo inh inconclusive, Sfp inh inconclusive, JMJD2A Tudor inh inconclusive, G9a block 8.9µM
CC(C)CS(=O)(=O)C1=NSC2=NC(=O)/C(=C\c3ccc(OC(=O)c4ccco4)cc3)C(=N)N21	BAZ2B inh inconclusive (no result: G9a block)
O=C(CSc1nnnn1-c1ccccc1)c1ccco1	G9a block 50µM
Cc1cccnc1NC(=S)NCCc1ccccc1	HP1b chromo inh inconclusive, Sfp inh 39.8µM, BAZ2B inh 35.5µM, JMJD2A Tudor inh 20µM, G9a block 0.708µM
Cc1ccc(C(=O)OCC(=O)N(CC(C)C)c2c(N)n(Cc3ccccc3)c(=O)[nH]c2=O)s1	G9a block 79.4µM
O=C(N/N=C/c1ccccn1)C(O)c1ccccc1 (stereo not drawn)	Sfp inh inconclusive, BAZ2B inh inconclusive, G9a block 0.71µM
Cc1csc(NC(=O)CSc2[nH]c(=O)ncc2C)n1	none (no result: Sfp inh)
CC(=O)/C(=N\Nc1ccc(Cl)cc1Cl)Sc1nnc(-c2ccccc2)n1-c1ccccc1	G9a block inconclusive
CCCCn1c(N)c(N(Cc2ccccc2OC)C(=O)c2sccc2C)c(=O)[nH]c1=O	none (no result: Sfp inh)
Oc1ccc(/C=N/n2c(C3CCCCC3)n[nH]c2=S)c(O)c1	Sfp inh 0.178µM, JMJD2A Tudor inh 14.1µM, G9a block 1.58µM
COCCN(CCOC)C(=O)C12CCC(C)(C(=O)C1)C2(C)C (stereo not drawn)	G9a block 50µM
COc1cccc(CN2CC(C(=O)NCCSc3nnnn3C)CCC2=O)c1 (stereo not drawn)	none
CCN1CCCC1CNC(=O)c1cc2ccc(OC)cc2[nH]1 (stereo not drawn)	G9a block inconclusive
O=C(NNc1cc(C(F)(F)F)ccc1Cl)c1ccc(=O)[nH]c1	Sfp inh 56.2µM
CCCNc1ncnc2[nH]ncc12	none (no result: Sfp inh, BAZ2B inh, G9a block)
COc1ccc(Br)cc1/C=N/NC(=O)c1ccc(COc2ccc3c(c2)CCC3)o1	none
CCOc1ccccc1CNC(=O)CN1C(=O)CCn2nc(-c3cn(C)c4ccccc34)cc21	none (no result: Sfp inh)
Cc1ccc(-c2csc3nc(C)n(N)c(=O)c23)o1	none
C=CCN1C(=O)N/C(=C/c2ccc(C)o2)C1=O	Sfp inh 10µM, G9a block inconclusive
N#Cc1c(C#N)c(-c2ccccc2)n(-c2ccc(C(=O)O)cc2)c1N	BAZ2B inh inconclusive, G9a block 56µM
Cc1ccccc1NC(=O)CN1C(=O)S/C(=C\c2ccc(-c3cccc(C(=O)O)c3C)o2)C1=O	G9a block 20µM
C=CCNC(=O)c1ccccc1NC(=O)C1COc2ccccc2O1 (stereo not drawn)	G9a block inconclusive
COc1cc(CNCc2ccccn2)ccc1OCc1ccccc1Cl	BAZ2B inh inconclusive, JMJD2A Tudor inh 44.7µM, G9a block inconclusive
CCn1cc(C(=O)NCC(OC)OC)c(=O)c2cc(S(=O)(=O)N3CCOCC3)ccc21	none
O=C(NC1CCCCC1)Oc1cc2oc(=O)sc2cc1Br	Sfp inh 15.8µM, G9a block 39.8µM
COC(=O)/C=C1/S/C(=N/NC(=O)c2ccccc2)NC1=O	G9a block inconclusive
Cn1c(=O)c2c(nc(NCCc3ccccc3)n2Cc2ccc(Cl)c(Cl)c2)n(C)c1=O	none (no result: Sfp inh)
CCCNCC(=O)Nc1cccc(S(=O)(=O)NC2=NCCCCC2)c1	HP1b chromo inh inconclusive, JMJD2A Tudor inh 1µM (no result: Sfp inh, BAZ2B inh, G9a block)
CCN(CC)CCn1c(=S)[nH]c2cc(C(=O)NCc3ccc(C)cc3)ccc2c1=O	none (no result: G9a block)
Cc1ccc(S(=O)(=O)n2c(N)nc3ccccc32)cc1	G9a block 50.1µM
C/C(CC(=O)N1CCN(C=O)CC1)=N\NC(=O)c1ccc([N+](=O)[O-])cc1	Sfp inh inconclusive, G9a block 10µM
COc1ccc(CN(Cc2cccn2C)S(=O)(=O)c2ccc(F)cc2)cc1	none
Cc1cc(C)c2nc(-c3ccccn3)cc(C(=O)NCCc3ccc(S(N)(=O)=O)cc3)c2c1	Sfp inh 28.2µM, G9a block 35.5µM
Cc1c(N=C2C=C(Br)C(=O)C(Br)=C2)c(=O)n(-c2ccccc2)n1C	HP1b chromo inh 28µM, Sfp inh 40µM, BAZ2B inh 20µM, JMJD2A Tudor inh 56µM, G9a block 7.1µM
O=C1CCc2cc(NS(=O)(=O)c3ccc([N+](=O)[O-])cc3)cc3c2N1CCC3	G9a block 35.5µM (no result: Sfp inh)

Assay outcomes as filed in PubChem.
